Sampled rows, rich in hits. Any-hit rate of the full collection: about 4.1%.
hcDAF12 agonist = H. contortus DAF-12 nuclear receptor activators, primary screen, cell-based, luminescence, HEK293, lit1-tk-luc reporter; HEK293 hcDAF-12 lit1-tk-luc reporter; 0% DMSO, 100% Δ7-dafachronic acid; activation, % at 6.8 µM; 370,000 tested, 1.4% active; AID 652067, 2013;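 active = activation above the mean of all tested compounds plus 3 SD, cut at about 5.5% in these data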
hgDAF12 agonist = H. glycines DAF-12 receptor agonists, primary screen, cell-based, luminescence, HEK293, GAL4 fusion, UAS-luciferase | HEK293 GAL4-hgDAF12 UAS-luciferase reporter, agonist luminescence; normalized to butyrate control | activation, % at 6.8 µM | 370,000 tested, 1.8% active | AID 687014, 2013;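 active = activation above a cutoff set at the mean of all screened compounds plus 3 SD, cut at about 10% in these data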
DAX1 inh-1 = DAX1 (NR0B1) inhibitors, primary screen, cell-based, HEK293, Gal4-DAX1, luciferase luminescence; 340,000 tested, 0.99% active; Nuclear receptor subfamily 0 group B member 1 (Homo sapiens), P51843; HEK293 Gal4-DAX1 luciferase reporter; inhibition, % at 6.75 µM; AID 504766, 2011;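 active = inhibition above the mean over all tested compounds plus 3 SD, cut at about 4.2% in these data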;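 also: inhibition shows as a rise in luminescence from relieved DAX1 repression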
ssDAF12 agonist = S. stercoralis DAF-12 nuclear receptor activators, primary screen, cell-based, luminescence, HEK293, GRIP1 co-expression, lit1-tk-luc. HEK293 ssDAF-12/GRIP1 lit1-tk-luc reporter; % of 3 µM dafachronic acid response. activation, % at 6.8 µM. AID 652126, 2013. 370,000 tested, 1% active. Nuclear hormone receptor DAF-12 (Strongyloides stercoralis);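 active = activation above the mean over all tested compounds plus 3 SD, cut at about 0.9% in these data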
DAX1 inh-2 = DAX1 (NR0B1) inhibitors on StAR promoter, primary screen, cell-based, luminescence, SF-1 (NR5A1), full-length DAX-1; HEK293T StAR-luciferase reporter, SF-1/DAX-1 repression relief; AID 652010, 2013; 370,000 tested, 1.1% active; inhibition, % at 6.8 µM;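 active = inhibition above the mean over all tested compounds plus 3 SD, cut at about 3.6% in these data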;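 also: higher inhibition means more luminescence from relief of DAX-1 repression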
LXRb hcDAF ctr = LXR agonists, Gal4 luciferase reporter, confirmation, counter-screen for hcDAF-12 agonist project, cell-based, luminescence, HEK293, H. contortus campaign. AID 743027, 2013. 3,400 tested, under 10 active. shares compounds with hcDAF12 agonist. activation, % at 6.8 µM. HEK293 Gal4-LXR tk-luc reporter, 24 h; normalized: DMSO 0%, positive control 100%;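 active = mean percent activation of the reporter above a cutoff set as the average over tested compounds plus their standard deviation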
Target sequence (P55055 whole entry, looked up, the tested form may be a part): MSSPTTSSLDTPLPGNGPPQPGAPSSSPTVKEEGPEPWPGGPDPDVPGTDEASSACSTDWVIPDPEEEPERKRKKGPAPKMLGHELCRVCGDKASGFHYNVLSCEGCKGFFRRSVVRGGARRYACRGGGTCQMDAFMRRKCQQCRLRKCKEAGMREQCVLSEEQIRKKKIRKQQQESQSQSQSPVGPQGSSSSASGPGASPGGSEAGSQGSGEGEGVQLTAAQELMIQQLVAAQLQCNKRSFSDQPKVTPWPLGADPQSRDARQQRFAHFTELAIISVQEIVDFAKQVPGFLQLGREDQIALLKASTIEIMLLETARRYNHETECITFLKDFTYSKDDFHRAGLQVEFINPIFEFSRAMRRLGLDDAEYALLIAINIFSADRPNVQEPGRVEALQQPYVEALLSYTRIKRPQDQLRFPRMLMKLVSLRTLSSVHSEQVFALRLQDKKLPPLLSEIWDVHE
hcDAF12 ag = H. contortus DAF-12 receptor agonists, confirmation, cell-based, luminescence, HEK293, lit1-tk-luc, triplicate; 3,400 tested, 61% active; activation, % at 6.8 µM; shares compounds with hcDAF12 agonist; HEK293 hcDAF-12 lit1-tk-luc reporter; % of Δ7-dafachronic acid response;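 active = mean activation across triplicate tests above the threshold derived from the earlier primary screen, cut at about 5.5% in these data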
Each line names hits and unclear results; the compound was inactive in the other large screens (follow-up assays come after a bar, where shown).

Clc1cccc(Cl)c1/C=C/c1nc2ccccc2[nH]1	none (no result: hcDAF12 agonist, hgDAF12 agonist, ssDAF12 agonist, DAX1 inh-2)
CCCCc1nc2ccccc2[nH]1	none
Oc1ccc(/C=N/Nc2ncnc3nc[nH]c23)cc1	none
CC(C)CCN1CCC(CN2C(=O)C(=O)NC[C@@H]2CC(C)C)CC1	none (no result: DAX1 inh-1)
COC(=O)[C@@]12C[C@@H](CC(=O)N3CCCC3)C(=O)N(Cc3cccc4ccccc34)C1=CCC(C)(C)C2	none (no result: DAX1 inh-1)
COc1ccc(C)c2sc(=NC(=O)c3ccccc3)n(C)c12	hcDAF12 agonist 10 | LXRb hcDAF ctr inactive | hcDAF12 ag 13
COc1ccc(C(=O)/C=C/Nc2cc(C)ccn2)cc1	hcDAF12 agonist 10, hgDAF12 agonist 14 | LXRb hcDAF ctr inactive | hcDAF12 ag 11
O=C(CSc1nccc2ccccc12)N1CCN(c2ccccn2)CC1	hcDAF12 agonist 8.2 | LXRb hcDAF ctr inactive | hcDAF12 ag inactive
C=CCN1C=CC(=CC=C(C#N)C#N)C=C1	hcDAF12 agonist 8.5, DAX1 inh-1 4.5 | LXRb hcDAF ctr inactive | hcDAF12 ag inactive
CN1CCC/C1=C/C=C1\SC(=S)NC1=O	hcDAF12 agonist 7.0 | LXRb hcDAF ctr inactive | hcDAF12 ag inactive
Cc1cccc(C(=O)N[C@@H]2CC[C@@]34CCCN3C(=O)CCC[C@H]4[C@H]2C)c1	none (no result: DAX1 inh-1, DAX1 inh-2)
O=C(CCCCl)Oc1ccc2cc(-c3ccc4ccccc4n3)c(=O)oc2c1	hcDAF12 agonist 8.4 | LXRb hcDAF ctr inactive | hcDAF12 ag inactive
Clc1nnc(N/N=C/c2ccccc2)c2ccccc12	hcDAF12 agonist 7.3, ssDAF12 agonist 1.2 | LXRb hcDAF ctr inactive | hcDAF12 ag 11
O=C(Nc1cccc(-c2cnc3ccccc3n2)c1)c1ccccc1	none
CCN1CCN(C(=O)C2CCN(c3nnc(-n4c(C)ccc4C)s3)CC2)CC1	hcDAF12 agonist 11 | LXRb hcDAF ctr inactive | hcDAF12 ag inactive
COC(=O)C1=CN(c2ccc(OC)cc2)C(N)=C(C#N)C1c1cccc2ccccc12 (stereo not drawn)	none (no result: DAX1 inh-1)
CC(C)CN1CCN(C(=O)CCc2nnc(Cc3c[nH]c4ccccc34)o2)[C@@H](C)C1=O	hcDAF12 agonist 7.0 | LXRb hcDAF ctr inactive | hcDAF12 ag inactive
O=C(N/N=C/c1cc2ccccc2[nH]1)c1ccccc1Cl	hcDAF12 agonist 6.6 | LXRb hcDAF ctr inactive | hcDAF12 ag inactive
O=S1(=O)CC(N2CCC(Cc3ccccc3)CC2)CN1C1CCCC1 (stereo not drawn)	none (no result: DAX1 inh-1)
CCOc1ccc(/C=N/Nc2cc(N3CCOCC3)ncn2)c(O)c1	none
COc1ccc(NC(C)C(=O)Nc2cc(C(F)(F)F)ccc2N2CCOCC2)c(OC)c1 (stereo not drawn)	hcDAF12 agonist 14 | LXRb hcDAF ctr inactive | hcDAF12 ag inactive
Cc1cc(OCc2nc(-c3cccs3)no2)cc(C)c1Cl	none
Oc1cccc2ccc(/C=C/c3c(F)cccc3Cl)nc12	hcDAF12 agonist 9.5, hgDAF12 agonist 18, ssDAF12 agonist 2.0, DAX1 inh-2 3.7 | LXRb hcDAF ctr inactive | hcDAF12 ag 9.6
Cn1cc(C(=O)N/N=C/C(Br)=C/c2ccccc2)ccc1=O	hcDAF12 agonist 7.6 | LXRb hcDAF ctr inactive | hcDAF12 ag inactive
